What was measured:
Conditions in all cases: concentration: 1 μM, replicates: in singlicate; n = 1
PRKD3 = tested on: PRKD3
PRKG1 = tested on: PRKG1
PRKG2 = tested on: PRKG2
PRKR = tested on: T1, PRKR
T1 construct: gene EIF2AK2

PRKX = tested on: PRKX
PRP4 = tested on: PRP4
PYK2 = tested on: T2, PYK2
T2 construct: gene PTK2B

QSK = tested on: QSK
RAF1 = tested on: RAF1
RET = tested on: RET
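Further: KINOMEscan kinase panel screen.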

| SMILES | %Inh (PRKD3) [%] | %Inh (PRKG1) [%] | %Inh (PRKG2) [%] | %Inh (PRKR) [%] | %Inh (PRKX) [%] | %Inh (PRP4) [%] | %Inh (PYK2) [%] | %Inh (QSK) [%] | %Inh (RAF1) [%] | %Inh (RET) [%] |
| --- | --- | --- | --- | --- | --- | --- | --- | --- | --- | --- |
| Nc1ncc(-c2cccnc2)c2scc(-c3ccc4c(c3)CCN4C(=O)Cc3ccccc3)c12 [GSK683281] | 18 | 12 | 25 | 5 | 23 | 0 | 35 | 18 | 11 | 21 |
| Cn1cc(-c2ccc3c(c2)CCN3C(=O)Cc2cccc(Cl)c2)c2c(N)ncnc21 [GSK2606590] | 9 | 14 | 0 | 14 | 21 | 2 | 4 | 23 | 1 | 27 |
| COc1cc(Nc2nccc(-c3c(-c4cccc(NC(=O)c5c(F)cccc5F)c4)nn4ccccc34)n2)cc(OC)c1OC [GSK323521] | 42 | 31 | 0 | 15 | 22 | 1 | 2 | 3 | 16 | 29 |
| Nc1ncnc2c1nc(-c1ccccc1)n2-c1ccccc1 [SKF-97293] | 22 | 7 | 0 | 27 | 3 | 15 | 8 | 26 | 0 | 17 |
| CN(C)Cc1ccc(-c2ccc3c(Nc4ccc(Oc5ccccn5)cc4)ccnc3c2)o1 [GW567148] | 0 | 0 | 0 | 0 | 22 | 4 | 0 | 0 | 0 | 1 |
| Cl.NC(=O)c1cccc(Nc2nccc(Nc3ccc(Oc4c(Cl)cccc4Cl)c(Cl)c3)n2)c1 [GW659009] | 21 | 0 | 0 | 0 | 0 | 20 | 0 | 0 | 88 | 0 |
| COc1ccc(Nc2nccc(NCCNC(=O)c3cc4ccccc4s3)n2)cc1 [GSK1379896] | 0 | 0 | 0 | 0 | 16 | 17 | 0 | 2 | 9 | 25 |
| CCn1c(-c2nonc2N)nc2c(C#CC(C)(C)O)nc(OC[C@H](N)c3ccccc3)cc21 [GSK943949] | 22 | 60 | 92.6 | 0 | 92.1 | 10 | 7 | 0 | 11 | 10 |
| CC(C)(C)c1ccc2nccc(Nc3cccc(O)c3)c2c1 [GW856795] | 77 | 1 | 4 | 0 | 0 | 27 | 0 | 0 | 0 | 94.7 |
| COCCOCCOc1cc2ncc3c4ccc(C#N)cc4[nH]c3c2cc1OC | 0 | 0 | 17 | 41 | 0 | 19 | 6 | 67 | 0 | 45 |
| Cn1cc(-c2[nH]c3cc(NC(=O)[C@H](N)C4CCCCC4)cc4c3c2C=NNC4=O)cn1 | 0 | 56 | 96.2 | 67 | 89 | 68 | 3 | 95.8 | 0 | 100 |
| C[C@@H](Oc1cc(-n2cnc3cc(-c4ccnc(NCCS(C)(=O)=O)c4)ccc32)sc1C(N)=O)c1ccccc1Cl [GSK907232] | 0 | 10 | 0 | 0 | 0 | 60 | 24 | 14 | 18 | 51 |
| NCCCC(NC(=O)c1cc(Br)c(-c2ccnc3[nH]ccc23)s1)c1ccccc1.O=C(O)C(F)(F)F.O=C(O)C(F)(F)F (centres unmarked) [GSK1287544] | 53 | 97.8 | 98 | 0 | 92.5 | 0 | 0 | 0 | 0 | 54 |
| COc1ccc(Nc2nccc(N3CCC(NC(=O)Nc4cccc(OC)c4)C3)n2)cc1 (centres unmarked) [GSK1379742] | 0 | 0 | 0 | 0 | 15 | 12 | 5 | 6 | 3 | 7 |
| CCS(=O)(=O)c1ccc(OC)c(Nc2nccc(-c3c(-c4cccc(NC(=O)c5c(F)cccc5F)c4)nn4ncccc34)n2)c1 [GSK326180] | 12 | 6 | 3 | 0 | 18 | 20 | 12 | 7 | 93.2 | 20 |
| C[C@@H]1CC[C@@H](C(=O)Nc2ccccc2)CN1c1cc(-c2ccc3c(N)n[nH]c3c2)nc(N)n1 [GSK2286062] | 0 | 0 | 0 | 2 | 5 | 13 | 3 | 3 | 2 | 6 |

| SMILES | %Inh (PRKD3) [%] | %Inh (PRKG1) [%] | %Inh (PRKG2) [%] | %Inh (PRKR) [%] | %Inh (PRKX) [%] | %Inh (PRP4) [%] | %Inh (PYK2) [%] | %Inh (QSK) [%] | %Inh (RAF1) [%] | %Inh (RET) [%] |
| --- | --- | --- | --- | --- | --- | --- | --- | --- | --- | --- |
| COc1ccc(-c2coc3ccc(-c4nnc(SCc5ccc(OC)c(C(F)(F)F)c5)o4)cc23)cc1 | 0 | 6 | 14 | 0 | 0 | 15 | 0 | 0 | 12 | 0 |
| Cl.Cl.NCC(NC(=O)c1cc(-c2ccccc2)c(-c2ccnc3[nH]ccc23)s1)c1ccccc1 (centres unmarked) [GSK1321561] | 38 | 70 | 18 | 3 | 76 | 5 | 0 | 14 | 18 | 35 |
| Cl.c1ccc(-c2ccc3c(Nc4ccc5[nH]ccc5c4)ccnc3c2)nc1 [GW440138] | 5 | 0 | 0 | 0 | 3 | 77 | 0 | 0 | 40 | 96.9 |
| Cc1occc1-c1ncc(OC[C@@H](N)Cc2c[nH]c3ccccc23)cc1-c1ccc2[nH]nc(C)c2c1.O=C(O)C(F)(F)F [GSK682037] | 95.6 | 57 | 14 | 0 | 56 | 11 | 49 | 11 | 11 | 84 |
| O=C(Nc1n[nH]c2cc(-c3ccoc3)ccc12)C1CC1 [SB-738481] | 0 | 0 | 14 | 0 | 0 | 0 | 9 | 11 | 0 | 0 |
| Cc1ccc(C)c(NC(=O)NC2CCN(c3ccnc(Nc4ccc(F)cc4)n3)C2)c1 (centres unmarked) [GSK1379720] | 0 | 0 | 0 | 0 | 4 | 51 | 19 | 13 | 14 | 0 |
| c1ccc(-c2cnc3nccnn23)cc1 [AH20685] | 0 | 14 | 0 | 0 | 6 | 6 | 0 | 0 | 7 | 0 |
| COC(=O)Nc1nc2ccc(Oc3ccc(NC(=O)Nc4cc(C(F)(F)F)ccc4F)cc3)cc2n1C.Cl [GW692089] | 5 | 14 | 5 | 0 | 0 | 58 | 0 | 0 | 85 | 99.5 |
| O=C(O)C(F)(F)F.O=C(O)C(F)(F)F.O=c1[nH]ccc2nc(N[C@@H]3CCCNC3)nc(Nc3ccc(S(=O)(=O)N4CCOCC4)cc3)c12 [GSK2177277] | 100 | 66 | 96.5 | 86 | 94.6 | 92.9 | 98.9 | 85 | 0 | 99.9 |
| COc1cccc(NC(=O)NC2CCN(c3ccnc(Nc4cc(OC)c(OC)c(OC)c4)n3)C2)c1 (centres unmarked) [GSK1379763] | 0 | 0 | 0 | 6 | 28 | 26 | 4 | 0 | 7 | 16 |
| CN1CCN(CCCNc2nccc(-c3c(-c4ccc(F)cc4)nn4cc(C(F)(F)F)ccc34)n2)CC1 [GW621581] | 62 | 10 | 0 | 0 | 13 | 25 | 0 | 0 | 8 | 0 |
| COc1cccc(-c2ccc3c(NC(=O)C4CC4)n[nH]c3n2)c1 [SB-710903] | 0 | 0 | 0 | 0 | 0 | 70 | 6 | 0 | 12 | 6 |
| COc1cc2c(cc1OCCN1CCNCC1)ncc1c3ccc(C#N)cc3[nH]c21 | 0 | 0 | 7 | 9 | 34 | 38 | 0 | 52 | 29 | 35 |
| O=c1[nH]cc(-c2ccc(N3CCOCC3)cc2)c2sc(-c3cn[nH]c3)cc12 [GSK2276055] | 4 | 0 | 10 | 34 | 10 | 0 | 0 | 11 | 0 | 3 |
| Clc1ccc(-c2nn3ncccc3c2-c2ccnc(Nc3ccc4c(c3)OCCO4)n2)cc1 [GW829116] | 3 | 0 | 0 | 0 | 0 | 0 | 24 | 0 | 16 | 24 |
| Nc1n[nH]c2cnc(-c3ccccc3)cc12 [SB-642124] | 0 | 0 | 0 | 0 | 19 | 18 | 5 | 0 | 11 | 0 |

Reference: PMC5540273 (PLoS ONE, 2017)
